The nature of test [1]: qHTS assay for measurement of the activity of small molecule inhibitors on Zika virus induced Caspase-3 activity in human iPSC derived neural progenitor cells (hNPCs) (AID 1224857). Note: % of control where 0% means no effect; nearly all actives have a fitted effect of over 65% in size. In short, it runs like this:
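Pretreat hNPCs with compound 1 h; infect ZIKV 2 FFU/cell; 6 h 37 C, 5% CO2; Caspase-Glo 3/7, 30 min RT; luminescence; normalize to no-virus and virus-only wells.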
(In general: In qHTS, concentration-response curves come from the screen itself.)

Test [2] is described as follows: qHTS assay for measurement of the activity of small molecule inhibitors on Zika virus induced Caspase-3 activity in human astrocytoma cells (AID 1224859).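 Note: plate controls were ZIKV-infected untreated cells for no effect and uninfected cells for full effect.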 A digest of the protocol: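 Human SNB-19 astrocytoma cells in RPMI 1640 with 10% FBS receive compound one hour ahead of Zika virus at 2 FFU/cell. After 6 h infection, caspase-3/7 activity is detected by Caspase-Glo luminescence.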

Test [3] in a line: qHTS assay to identify small molecule inhibitors of chordoma cells - UCH-1 (AID 1259355). Note: nearly all actives have a fitted effect of over 55% in size. Note: potency is the fitted concentration of half-maximal effect; series mostly up to about 46 µM. A digest of the protocol: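 Screening used approved and investigational drugs in 15-point titration against 800 seeded cells per well. A fixed combination of auranofin with camptothecin, doxorubicin, rubitecan and topotecan followed compound addition, and growth was scored by CellTiter-Glo after 48hr.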

Test [4] is described as follows: qHTS assay to identify small molecule inhibitors of chordoma cells - UCH-2 (AID 1259356). Note: series mostly up to about 46 µM; % is set by controls: 0 for no effect and ±100 for the full control effect.
Test [5] can be described thus: Natriuretic polypeptide receptor (hNpr1) antagonism - Pilot counterscreen GloSensor control cell line (AID 1347045; calls by dose curve; note: series mostly up to about 38 µM; % is set by controls: 0 for no effect and ±100 for the full control effect). A digest of the protocol: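 Control counterscreen: luciferase cGMP-biosensor HEK293 cells (no Npr1) received compound for 30 min at room temperature after GloSensor substrate loading. Luminescence was measured before and 20 min after soluble guanylyl cyclase activation by 50 uM nitroprusside.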
Background: A counterscreen serves to expose hits that act by an unwanted route or on another target.

For test [6], the target named is Atrial natriuretic peptide receptor 1 (Homo sapiens) (UniProt P16066). Briefly: Natriuretic polypeptide receptor (hNpr1) antagonism - Pilot screen (AID 1347049; calls by dose curve;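 note: agonist-evoked cGMP luminescence read 20 min after hNppA addition; series mostly up to about 58 µM; % is set by controls: 0 for no effect and ±100 for the full control effect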). A digest of the protocol: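 cGMP-sensor HEK293/hNpr1 cells, 1500/well, plated overnight at 37C. 2% GloSensor reagent, 2 h RT. Compound (23 nL pin transfer) 30 min RT, baseline luminescence pre-read. 0.1 nM hNppA, 20 min RT, post-read.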
Sequence of Atrial natriuretic peptide receptor 1 (Homo sapiens) (P16066 whole entry, looked up): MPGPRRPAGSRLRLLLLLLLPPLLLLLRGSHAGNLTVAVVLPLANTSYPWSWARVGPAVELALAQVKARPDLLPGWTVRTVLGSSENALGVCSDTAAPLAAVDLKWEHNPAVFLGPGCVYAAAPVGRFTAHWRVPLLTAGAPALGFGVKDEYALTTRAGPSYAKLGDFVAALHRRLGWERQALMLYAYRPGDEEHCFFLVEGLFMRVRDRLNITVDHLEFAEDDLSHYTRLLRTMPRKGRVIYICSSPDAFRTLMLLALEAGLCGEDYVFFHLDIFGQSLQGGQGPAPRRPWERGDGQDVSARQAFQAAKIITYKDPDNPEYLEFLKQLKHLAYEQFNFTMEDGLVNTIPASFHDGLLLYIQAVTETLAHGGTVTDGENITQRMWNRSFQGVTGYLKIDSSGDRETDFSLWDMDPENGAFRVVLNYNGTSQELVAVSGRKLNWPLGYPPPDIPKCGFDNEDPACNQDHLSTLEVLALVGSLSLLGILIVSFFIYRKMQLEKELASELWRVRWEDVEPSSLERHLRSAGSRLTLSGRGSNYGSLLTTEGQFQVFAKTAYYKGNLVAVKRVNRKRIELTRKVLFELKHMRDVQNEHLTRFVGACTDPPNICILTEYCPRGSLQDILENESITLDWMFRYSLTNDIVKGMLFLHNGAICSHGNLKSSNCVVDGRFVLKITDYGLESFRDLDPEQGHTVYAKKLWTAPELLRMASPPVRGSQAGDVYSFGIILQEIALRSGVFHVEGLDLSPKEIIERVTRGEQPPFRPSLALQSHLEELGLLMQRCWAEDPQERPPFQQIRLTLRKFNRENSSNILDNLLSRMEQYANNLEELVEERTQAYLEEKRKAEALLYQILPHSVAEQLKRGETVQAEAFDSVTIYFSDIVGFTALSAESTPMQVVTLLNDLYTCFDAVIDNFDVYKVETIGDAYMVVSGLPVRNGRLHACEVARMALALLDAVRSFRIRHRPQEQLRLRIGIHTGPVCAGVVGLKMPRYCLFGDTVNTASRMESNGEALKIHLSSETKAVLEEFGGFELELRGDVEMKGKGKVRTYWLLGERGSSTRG

In test [7] the target is Atrial natriuretic peptide receptor 2 (Homo sapiens) (UniProt P20594). The experiment in a line: Natriuretic polypeptide receptor (hNpr2) antagonism - Pilot subtype selectivity assay (AID 1347050; calls by dose curve; note: % is set by controls: 0 for no effect and ±100 for the full control effect). In short, it runs like this: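 Luminescence from a genetically encoded cGMP luciferase biosensor in hNpr2-expressing HEK293 cells is read before and 20 min after adding 1 nM hNppC. Test compounds, in interplate 1:5 titrations, are added 30-50 min ahead of the agonist.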
Sequence of Atrial natriuretic peptide receptor 2 (Homo sapiens) (P20594 whole entry, looked up): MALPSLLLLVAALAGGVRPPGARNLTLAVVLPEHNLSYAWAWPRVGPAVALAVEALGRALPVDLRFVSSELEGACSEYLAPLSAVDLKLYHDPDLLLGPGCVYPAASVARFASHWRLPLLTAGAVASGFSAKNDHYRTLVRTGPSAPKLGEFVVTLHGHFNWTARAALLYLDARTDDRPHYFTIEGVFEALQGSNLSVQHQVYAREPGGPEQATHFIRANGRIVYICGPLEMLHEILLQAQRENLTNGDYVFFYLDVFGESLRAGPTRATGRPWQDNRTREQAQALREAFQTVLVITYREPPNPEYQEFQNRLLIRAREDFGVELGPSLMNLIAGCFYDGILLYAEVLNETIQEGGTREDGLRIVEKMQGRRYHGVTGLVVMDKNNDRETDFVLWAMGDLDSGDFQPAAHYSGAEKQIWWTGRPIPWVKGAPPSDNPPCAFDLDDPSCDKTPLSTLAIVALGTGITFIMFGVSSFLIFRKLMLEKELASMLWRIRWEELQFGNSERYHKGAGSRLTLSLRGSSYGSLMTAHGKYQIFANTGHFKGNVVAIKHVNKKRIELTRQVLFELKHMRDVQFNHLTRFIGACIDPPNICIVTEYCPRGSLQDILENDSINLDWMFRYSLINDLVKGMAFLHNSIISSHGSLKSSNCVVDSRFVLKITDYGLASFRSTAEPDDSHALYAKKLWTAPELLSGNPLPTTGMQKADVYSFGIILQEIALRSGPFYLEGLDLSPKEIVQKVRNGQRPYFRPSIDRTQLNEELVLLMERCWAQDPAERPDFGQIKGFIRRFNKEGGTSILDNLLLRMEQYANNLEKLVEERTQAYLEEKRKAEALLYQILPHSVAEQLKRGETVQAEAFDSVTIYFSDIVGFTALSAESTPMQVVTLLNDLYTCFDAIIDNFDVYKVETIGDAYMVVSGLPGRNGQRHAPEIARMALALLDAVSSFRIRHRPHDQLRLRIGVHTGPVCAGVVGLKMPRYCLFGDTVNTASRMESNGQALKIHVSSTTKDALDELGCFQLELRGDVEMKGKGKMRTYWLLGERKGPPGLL

Test [8] is described as follows: NS1 protein of Zika virus - qHTS assay to identify small molecule inhibitors in human HEK 293 cells (AID 1347053).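 Note: series mostly up to about 46 µM; plate controls were infected untreated cells for no effect and uninfected cells for full effect; nearly all actives have a fitted effect of over 55% in size.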 In short, it runs like this: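 In this cell-based screen, HEK 293 cultures received compound for one hour before Zika MR766 at MOI = 0.5. NS1 was quantified 24 hours later by TR-FRET, normalized to virus-free wells and infected wells.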
Test [9] has as its target T1, Tyrosine-protein phosphatase non-receptor type substrate 1 (Homo sapiens) + Leukocyte surface antigen CD47 (Homo sapiens) (UniProt P78324+Q08722). The experiment in a line: CD47-SIRPalpha protein protein interaction - LANCE assay qHTS validation (AID 1347057; active = well fitted curve in the direction sought with a large enough effect in the signal ratio, with a control signal flat, not every such curve was filed as active; the % refers to the signal ratio; note: series mostly up to about 38 µM; 0% is about no effect). In short, it runs like this:
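Inhibition of soluble CD47/SIRPalpha ectodomain association by titrated compounds, measured as 665/615 nm time-resolved FRET ratio after sequential 30 min room-temperature incubations.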
In general terms: Time-resolved FRET reads energy transfer from a long-lived donor to a nearby acceptor.

The target in test [10] is T1, Tyrosine-protein phosphatase non-receptor type substrate 1 (Homo sapiens) + Leukocyte surface antigen CD47 (Homo sapiens). Briefly: CD47-SIRPalpha protein protein interaction - HTRF assay qHTS validation (AID 1347058; active = well fitted curve in the direction sought with a large enough effect in the signal ratio, not every such curve was filed as active; the % refers to the signal ratio; note: series mostly up to about 38 µM; 0% is about no effect). A digest of the protocol:
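Soluble extracellular domains (6His-CD47, Avi-tag-biotinylated SIRPalpha) in PBS pH 7.4 with 0.05% IGEPAL CA-630. Compounds were preincubated 30 min at RT with CD47 and anti-His-Eu, then SIRPalpha and SAV-XL665 were added. TR-FRET 665/615 ratio.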

Test [11] has the same target. Briefly: CD47-SIRPalpha protein protein interaction - Alpha assay qHTS validation (AID 1347059). A digest of the protocol: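 SIRPalpha-biotin 25 nM + cpd, 30 min RT, dark; add CD47-His 12.5 nM, 30 min; add Ni-NTA/SAV beads 10 ug/mL, 30 min; AlphaScreen. Buffer PBS pH 7.4 + 0.05% IGEPAL CA-630. Non-biotinylated SIRPalpha as control inhibitor.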
Test [12] in a line: qHTS of pediatric cancer cell lines to identify multiple opportunities for drug repurposing: Primary screen for DAOY cells (AID 1347090).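 Note: series mostly up to about 46 µM; plate controls were DMSO for no effect and bortezomib for full effect; nearly all actives have a fitted effect of over 55% in size.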 In short, it runs like this: (§1)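 Viability measured as metabolically active cells via CellTiter-Glo luminescence following 48 hours of compound exposure, 11-point dilutions in confirmatory testing. 500-1,000 cells/well plated 5 hours before dosing; controls were DMSO and 2.3 µM bortezomib.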

Test [13] in a line: qHTS of pediatric cancer cell lines to identify multiple opportunities for drug repurposing: Primary screen for SJ-GBM2 cells (AID 1347091).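 For activity change, negative = cytotoxic: plate controls were DMSO neutral control for no effect and bortezomib for full effect.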 Note: potency is the fitted concentration of half-maximal effect. A digest of the protocol:
as §1

The target in test [14] is Parathyroid hormone/parathyroid hormone-related peptide receptor (Homo sapiens) (UniProt Q03431). The experiment in a line: qHTS for PTHR1 Agonists: Optimization Screen against the NCGC LOPAC library (AID 1347079).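 Note: GloSensor cAMP luminescence in HEK-293 GP2 cells expressing human PTHR1 with IBMX; 0% is about no effect.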 A digest of the protocol: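 HEK-293 GP2 cells, PTHR1 + GloSensor cAMP; 3000 cells/well, o/n. Luciferin + IBMX 0.5mM each (stock), 1 hr 37C. Cpd titration, 1 hr 37C. Lum after 15 min RT. Ctrl M-PTH(1-15) top 10uM.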
Sequence of Parathyroid hormone/parathyroid hormone-related peptide receptor (Homo sapiens) (Q03431 whole entry, looked up): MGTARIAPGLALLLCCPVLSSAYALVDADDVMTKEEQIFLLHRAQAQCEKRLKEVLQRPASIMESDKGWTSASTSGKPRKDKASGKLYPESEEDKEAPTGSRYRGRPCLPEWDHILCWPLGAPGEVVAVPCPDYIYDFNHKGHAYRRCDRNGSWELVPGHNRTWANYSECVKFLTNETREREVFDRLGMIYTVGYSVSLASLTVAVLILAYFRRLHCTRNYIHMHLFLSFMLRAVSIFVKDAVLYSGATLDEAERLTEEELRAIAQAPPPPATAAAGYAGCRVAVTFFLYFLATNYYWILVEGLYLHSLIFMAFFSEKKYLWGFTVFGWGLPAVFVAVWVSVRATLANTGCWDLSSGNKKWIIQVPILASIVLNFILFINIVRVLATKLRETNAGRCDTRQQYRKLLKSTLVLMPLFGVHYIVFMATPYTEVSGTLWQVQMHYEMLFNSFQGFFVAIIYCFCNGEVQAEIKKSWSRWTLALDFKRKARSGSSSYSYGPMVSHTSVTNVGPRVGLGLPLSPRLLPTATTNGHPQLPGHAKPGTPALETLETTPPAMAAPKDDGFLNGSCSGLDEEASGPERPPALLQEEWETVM

Test [15] can be described thus: qHTS of pediatric cancer cell lines to identify multiple opportunities for drug repurposing: Primary screen for TC32 cells (AID 1347089). Note: % is set by controls: 0 for no effect and ±100 for the full control effect; nearly all actives have a fitted effect of over 60% in size. A digest of the protocol:
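Luminescent CellTiter-Glo read-out of metabolically active TC32 cells after 48 h compound exposure. Primary: MIPE 11-point, 0.78 nM–46 µM; NPC 8-point, 0.59 nM–46 µM. Confirmatory: 11-point dilutions.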

Test [16] is described as follows: P-glycoprotein substrates identified in KB-8-5-11 adenocarcinoma cell line, qHTS therapeutic library screen (AID 1346987). Note: nearly all actives have a fitted effect of over 65% in size. Note: potency is the fitted concentration of half-maximal effect. A digest of the protocol: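 Compounds are pinned in dose-response onto KB-8-5-11 cells (500 cells/well, colchicine-free medium) and left 72 h at 37 degree C. CellTiter-Glo luminescence then yields AC50 values.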

Molecules are shown by their SMILES. A number with no mark means an inactive call. Inconclusive results are not listed. The source made the active and inactive calls. Unless noted, calls come from the whole dose curve; as a rule, active = well fitted curve in the direction sought with a large enough effect; inconclusive = small, poorly fitted or top-dose-only effect, or another doubt; inactive = no such curve, though single readings can be large; an effect the other way counts as inactive or inconclusive.

T1 sequence (P78324 whole entry, looked up, the tested form may be a part): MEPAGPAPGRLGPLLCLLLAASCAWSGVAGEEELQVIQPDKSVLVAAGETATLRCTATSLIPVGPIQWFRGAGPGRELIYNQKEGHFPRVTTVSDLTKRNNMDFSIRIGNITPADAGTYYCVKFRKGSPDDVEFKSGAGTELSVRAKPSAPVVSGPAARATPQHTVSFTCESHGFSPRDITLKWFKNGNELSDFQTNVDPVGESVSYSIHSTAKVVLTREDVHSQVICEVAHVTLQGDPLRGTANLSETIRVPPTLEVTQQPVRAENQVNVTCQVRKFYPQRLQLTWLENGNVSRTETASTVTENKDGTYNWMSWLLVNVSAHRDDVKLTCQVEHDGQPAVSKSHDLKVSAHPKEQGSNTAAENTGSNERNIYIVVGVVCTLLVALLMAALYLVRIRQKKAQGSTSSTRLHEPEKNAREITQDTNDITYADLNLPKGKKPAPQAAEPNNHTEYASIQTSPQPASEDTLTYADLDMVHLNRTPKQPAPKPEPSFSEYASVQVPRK
T1 sequence (Q08722 whole entry, looked up, the tested form may be a part): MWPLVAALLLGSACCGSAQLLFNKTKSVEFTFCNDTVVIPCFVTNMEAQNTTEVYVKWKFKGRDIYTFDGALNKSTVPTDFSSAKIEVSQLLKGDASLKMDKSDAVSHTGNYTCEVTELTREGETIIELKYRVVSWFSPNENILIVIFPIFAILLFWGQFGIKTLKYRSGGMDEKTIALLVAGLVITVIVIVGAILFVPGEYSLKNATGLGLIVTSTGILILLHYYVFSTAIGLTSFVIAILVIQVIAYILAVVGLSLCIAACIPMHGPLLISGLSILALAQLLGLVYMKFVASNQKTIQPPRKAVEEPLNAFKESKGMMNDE

For `CN(C)CCN(Cc1cccs1)c1ccccn1`, the outcome in [1], in test [2], in [8], in test [9] and in test [10] was inactive. The Potency entry in test [3], in test [4], in test [5], in [6], in [7] and in [11] was “inactive” in each case. In addition, the Potency entry in [12] and in test [13] was “inactive” throughout.

On to `COCCOC(=O)C1=C(C)NC(C)=C(C(=O)OC(C)C)C1c1cccc([N+](=O)[O-])c1` (stereo not given), for which the compound was classed as inactive in [1], in test [2], in test [8], in [9] and in [14]. Moreover, the Potency result in test [3], in test [4], in test [5], in test [6], in [7] and in [11] was “inactive” each time. The Potency result in test [15] was “inactive”.

As to `c1ccc2c(c1)CCCC2C1=NCCN1` (stereo not given), the result in test [1], in test [2], in test [8], in [10] and in test [14] was inactive. In addition, the Potency entry in test [3], in [4], in test [16], in [5], in [6] and in [7] was “inactive” each time. In addition, the Potency result in [15], in test [12] and in test [13] was “inactive” in each case.

On to `CC(C)(C)c1ccc(C(=O)CCCN2CCC(OC(c3ccccc3)c3ccccc3)CC2)cc1`, for which the call in [1], in test [2], in test [8] and in test [9] was inactive. Moreover, the Potency in [3] is 15.8 µM (active); in test [16], 20.6 µM (active); in [13] it was 26.6 µM (active). For the same compound, the Potency result in [4], in [6], in [7] and in test [11] was “inactive” in each case.

In the case of `Cc1ccc(Cl)c(Nc2ccccc2C(=O)O)c1Cl`, the compound was classed as inactive in test [1], in [2], in test [8] and in test [14]. The Potency entry in test [3], in test [4], in test [16], in test [5], in test [6] and in test [7] was “inactive” throughout. Moreover, the Potency entry in test [11] was “inactive”.

`COc1cc(Cc2cnc(N)nc2N)cc(OC)c1OC`: the compound was classed as inactive in test [1], in test [2], in [8], in [10] and in test [14]. The Potency result in [3], in test [4], in [16], in test [5], in test [6] and in test [7] was “inactive” throughout. The Potency result in test [11], in test [12] and in test [13] was “inactive” each time.

`NC(=O)c1ncn([C@@H]2O[C@H](CO)[C@@H](O)[C@H]2O)c1O`: the compound was classed as inactive in [1], in test [2], in [8], in test [10] and in [14]. The Potency result in test [3], in [4], in test [16], in [5], in test [6] and in test [7] was “inactive” each time. Besides, the Potency result in test [11], in [15], in test [12] and in [13] was “inactive” throughout.

Regarding `O=C(O)CN(CCOCCOCCN(CC(=O)O)CC(=O)O)CC(=O)O`, the compound was classed as inactive in test [1], in [2], in [8], in [10] and in test [14]. Also, the Potency result in [3], in test [4], in [16], in test [5], in test [6] and in test [7] was “inactive” in each case. Besides, the Potency entry in test [11] is “inactive”. Besides, the activity change, negative = cytotoxic in test [15] was 12.3% [at 0.594 µM]; in test [12], 12.8% [at 0.597 µM]; in test [13], 26.6% [at 0.597 µM].

With `C#CCN(C)CCCOc1ccc(Cl)cc1Cl`, the outcome in test [1], in [2], in test [8], in [9], in test [10] and in test [14] was inactive. Further, the Potency entry in [3], in test [4], in test [5], in test [6], in [7] and in test [11] was “inactive” in each case. Besides, the Potency result in test [15], in test [12] and in test [13] was “inactive” in each case.

The values are drawn from PubChem BioAssay (NCATS).
